A selection: hits, their analogues and other compounds. The true share with any hit is near 2.8%.
Giardia killer – Giardia lamblia killing. activity change, % at 7.66 µM, hits read low. AID 540267. 0.15% of 340,000 active. Giardia lamblia trophozoite viability; in the data active = activity change below about -80%; inconclusive = between about -30% and that limit;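 note: parasites exposed to compound for two days anaerobically before the ATP read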
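Giardia trophozoites, 100 cells per well, were exposed to compounds for 48 hrs at 37 deg C under anaerobic conditions; viability was then read as ATP content by bioluminescence after 15-30 min at room temperature.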
B2AR arrestin – beta2AR (human) beta-arrestin recruitment activity; P07550; beta-arrestin recruitment to beta2AR, cell-based reporter; Potency, µM (series often up to 46.1 µM), hits mostly activators; 0.02% of 330,000 active; AID 492947; active = well fitted activation curve with a large enough effect; inconclusive = small, poorly fitted or top-dose-only effect; note: nearly all actives have a fitted effect of over 65% in size
DRD3 agonist – activates the human D3 dopamine receptor; D3R DiscoveRx beta-arrestin cells, luminescence, 90 min; max activation, %; 0.58% of 410,000 active; in the data active = max activation above about 30%
Target sequence (P35462 whole entry, looked up): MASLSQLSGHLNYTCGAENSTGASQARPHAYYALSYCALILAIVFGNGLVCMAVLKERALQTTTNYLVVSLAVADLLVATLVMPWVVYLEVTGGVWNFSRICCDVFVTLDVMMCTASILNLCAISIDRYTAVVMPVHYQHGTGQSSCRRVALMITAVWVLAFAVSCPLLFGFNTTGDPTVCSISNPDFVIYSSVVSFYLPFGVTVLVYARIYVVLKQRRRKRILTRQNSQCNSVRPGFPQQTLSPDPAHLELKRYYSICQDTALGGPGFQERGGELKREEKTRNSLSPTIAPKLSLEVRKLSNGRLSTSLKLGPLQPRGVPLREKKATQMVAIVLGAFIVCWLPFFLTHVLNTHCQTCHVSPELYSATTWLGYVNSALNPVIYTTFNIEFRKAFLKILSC
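Cells at 1500/well, incubated overnight, then treated with pinned compounds (dopamine as control) for 90 min at 37 degrees C. DiscoveRx reagent added for 30 - 60 minutes at room temperature; luminescence read.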
D3 antag – antagonists of human D3 dopamine receptor. P35462. D3R cells, DiscoveRx beta-arrestin luminescence, antagonist mode; active compounds read low. 2.5% of 360,000 active. AID 652054. max response, negative = inhibition, %; in the data active = max response below about -50%; inconclusive = no clear call, values can overlap the other calls
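Cells plated overnight at 1500 cells/well, then exposed to library compounds with dopamine controls for 90 minutes at 37 degrees C. DiscoveRx reagent added for 30–60 minutes at room temperature; luminescence read, quantitative HTS format.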
Hits are given with their value; n = inactive; u = inconclusive; x = not tested or not shown; ! = a repeat was not active.

SMILES	Giardia killer	B2AR arrestin	DRD3 agonist	D3 antag
COc1ccc2ccccc2c1/C=N/NC(=O)c1ccc([N+](=O)[O-])cc1	n	n	n	-97.1
CCN(CC)C(=O)c1c(-c2ccccc2)c(-c2ccccc2)nn(CC)c1=O	x	x	n	x
COc1ccc(CNCCCSc2ncccn2)cc1OC	n	n	n	-65.0
COc1cc(C)ccc1OCCOCCN(C)Cc1ccccc1	n	n	n	u
CC1CCN(CC(=O)Nc2ccc(Cl)cc2[N+](=O)[O-])CC1	n	n	n	n
Cc1ccc(-n2nc3c(=O)n(CC(=O)NCCC(C)C)nc(C)c3c2C)cc1	x	x	n	x
Cc1ccc(C)c(OCCCNCc2ccccc2)c1	n	n	n	-53.6
O=C1CCN(CCc2ccccc2)CCN1[C@H](CSc1ccccc1)Cc1ccccc1	n	n	n	n
COc1cccc(-n2cc(CNCc3cn(C)nc3-c3ccccc3F)cn2)c1	n	n	67.0	n
COc1cc(NCCCC(C)N)c2ncccc2c1 (stereo unspecified)	n	n	n	-54
O=C(CCNC(=O)Cn1ccc2ccccc2c1=O)NCCN1CCc2ccccc2C1	n	n	n	-52
O=C(c1cccs1)N(Cc1ccco1)c1ccc(O)cc1	n	x	x	x
COc1cccc(C(NC(C)=O)c2nc(-c3cnn(C)c3)cs2)c1 (stereo unspecified)	x	x	n	n
O=C(OCn1ncc(Br)c(Br)c1=O)c1ccccc1Cl	n	n	n	-88
CCCCn1nnnc1C(c1cc2ccccc2o1)N(CCC#N)Cc1ccccc1 (stereo unspecified)	x	x	n	-52.7
COc1ccc(CNC(=O)c2cc(-c3ccc(OC)c(OC)c3)nc3n[nH]c(-c4ccc(C)cc4)c23)cc1	x	x	n	x
NC[C@H](O)c1ccc(O)c(O)c1	n	x	47.5!	n
c1ccc(N2CCN(Cc3cn4cccnc4n3)CC2)cc1	n	n	n	-59
COc1ccccc1NC(=O)Nc1nc(C(N)CCc2ccccc2)cs1 (stereo unspecified)	x	x	n	-96.0
CCOC(=O)c1c(C)[nH]c(C)c1S(=O)(=O)NCC1CCN(Cc2ccccc2F)CC1	n	n	n	n
Cc1ccccc1/C=C(\C#N)c1nc(-c2ccc(Cl)cc2)cs1	x	x	n	x
CC(=O)N1/C(=C/c2ccc(N(C)C)cc2)C(=O)c2ccccc21	n	n	n	-51
CC(C)(C)NCCCCOc1ccccc1F	n	n	n	n
CN(C)S(=O)(=O)c1ccc2c(c1)N(CC(=O)NCc1ccc(F)cc1)C(=O)CS2	x	x	n	x
O=S(=O)(c1ccccc1)n1nc(-c2ccco2)nc1NCc1ccccc1	x	x	n	x
SMILES	Giardia killer	B2AR arrestin	DRD3 agonist	D3 antag
O=C(CNC(=O)c1ccccc1F)OCc1cc(=O)n2ccsc2n1	x	x	n	x
COC(=O)c1sc(NC(=O)c2ccc([N+](=O)[O-])o2)c(C#N)c1C	-93	n	n	n
COc1ccc(-c2noc3c2-c2nc(C(C)C)sc2CC3)cc1	n	x	n	n
CCc1nn(CC(=O)NCc2ccccc2Cl)c(=O)c2cc3ccccc3n12	x	x	n	x
C=C1Nc2ccccc2C(=O)N1c1ccc(C(=O)N2CCN(C(=O)c3ccco3)CC2)cc1	n	x	x	x
CCc1nnc(NC(=O)CSc2nc(-c3ccc(F)cc3)cc(-c3ccccc3)c2C#N)s1	n	n	n	n
O=C1NC[C@@H](CCCCN2C[C@H](Cc3ccccc3)N(Cc3ccccc3)C(=O)C2=O)N(CC2CCCCC2)C1=O	x	x	n	n
CCNC(=O)C1(C)CCCN1C(=O)c1ccc2c(c1)OCO2 (stereo unspecified)	x	x	87	n
Cc1ccc2c(c1)N(CCC(=O)NCc1ccccn1)C(=O)CO2	n	n	n	-64
CCn1c(O)c(N=NC(=O)CNC(=O)c2ccccc2F)c2ccccc21	n	n	n	-74
Cc1ccc(SCC(Cc2ccccc2)N2CCN(CC(C)C)CCC2=O)cc1 (stereo unspecified)	n	x	x	x
COc1ccc(NC(=O)c2cc(-c3ccc(F)cc3C)n[nH]2)cc1OC	x	x	n	n
O=C(NCCNCCO)C1(C(F)(F)F)CC(CCc2ccccc2)CCCO1 (stereo unspecified)	n	x	x	x
CCN1C(=O)[C@H]2[C@@H](c3ccc(-c4cc(C(C)=O)cs4)cc3)N[C@@](Cc3ccccc3)(C(=O)OC)[C@H]2C1=O	n	n	37	n
COc1ccccc1C(=O)NCC(=O)N=Nc1c(O)n(C(C)C)c2ccccc12	n	n	n	-59
CCC(C)c1ccccc1OCCCN(C)Cc1ccccc1 (stereo unspecified)	u	n	n	-60.4

Assay outcomes deposited in PubChem BioAssay by National Center for Advancing Translational Sciences (NCATS).
